pKd: −log10 of the molar value.
Tests used:
[1] = tested on: TYK2(JH1domain-catalytic)
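Also: kd values determined as follow-up on hits from a single-replicate KINOMEscan panel screen.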

Q: How did the pKd (TRPM6) turn out when Cn1ccc2ncnc(Oc3ccc(Nc4nc5ccccc5[nH]4)cc3)c21 was run?
A: < 5.00

Q: How did the pKd (TSSK1B) turn out when CCCc1ccc(S(=O)(=O)NC2CCN(c3ccnc(Nc4ccc(F)cc4)n3)C2)cc1 (centres unmarked) [GSK1379715] was run?
A: < 5.00

Q: How did the pKd (TXK) turn out when Cc1cccc(-c2cc(Nc3ccncc3)c3ccccc3n2)n1 [GSK223675] was run?
A: < 5.00

Q: How did the pKd [1] turn out when Cl.Oc1ccc(-c2nc(-c3ccccc3)[nH]c2-c2ccncc2)cc1 [SB-428218] was run?
A: < 5.00

Q: With Cc1csc(-c2nc(Nc3ccncc3)c3ccccc3n2)n1 [GW869640] as the compound, how does the pKd [1] read?
A: < 5.00

Reference: publication PMC5540273 (PLoS ONE, 2017)
